# Results from PubChem BioAssay AID431 (Sanford-Burnham Center for Chemical Genomics, 2006).
# In all, about 63,000 compounds went through this assay and about 1,100 (1.7%) were called active. This is one part of a sample in which actives are shown more often than they occur.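 Rule for the calls: active = compounds whose percent cytotoxicity in the single-dose primary screen, scaled between solvent and toxic-drug controls, exceeds 50; inactive = the rest.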 Potency and affinity values are given separately.
# Assay: cytotoxicity in KRAS-transformed pancreatic duct cells, primary screen, cell-based, fluorescence, HTS (AID 431);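 note: 0% = DMSO solvent wells and 100% = doxorubicin-treated wells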
# Conditions: HPDE-C7K KRASV12 cells, Alamar Blue viability, 48 h; at 10 µM; active compounds read high
row,Compound,cytotoxicity
1,COCCCNC(=O)c1c(N)n(/N=C/c2cccnc2)c2nc3ccccc3nc12,22.5% (inactive)
2,Cc1c(NC(=O)c2ccc3c(c2)OCO3)cccc1-c1nc2ccccc2o1,-4.5% (inactive)
3,O=c1[nH]cnc2scc(-c3ccc(F)cc3)c12,7.7% (inactive)
4,c1ccc2c(c1)oc1c(N3CCN(Cc4ccc5c(c4)OCO5)CC3)ncnc12,10.1% (inactive)
5,CSc1nc2cc(Cl)ccc2s1,-3.5% (inactive)
6,O=C(c1ccco1)N1c2ccccc2Sc2ccccc21,4.1% (inactive)
7,COc1cc(S(=O)(=O)N2CCCC3(CCCCC3)C2)ccc1-n1cnnn1,76% (active)
8,CC(C)(C)c1cc(C(=S)N2CCN(CCO)CC2)cc(C(C)(C)C)c1O,-13.9% (inactive)
9,Cc1cccc2cc(C(c3nnnn3CC3CCCO3)N3CCCC4(CCCCC4)C3)c(=O)[nH]c12 (stereo not given),-12.9% (inactive)
10,Cc1ccc(CN2CC34C=CC(O3)C(C(=O)NCc3ccc5c(c3)OCO5)C4C2=O)cc1 (stereo not given),-15.5% (inactive)
11,O=C(Nc1ccc(C(F)(F)F)cc1)C1CCCN1S(=O)(=O)c1cccc2cccnc12 (stereo not given),16.9% (inactive)
12,Cc1ccc(C)c(OCC(=O)Nc2ccc3c(c2)OCO3)c1,-3.1% (inactive)
13,O=C(O)CCN(CCC(=O)O)S(=O)(=O)c1ccccc1,-5.5% (inactive)
14,CCn1c2ccccc2c2cc(NC(=O)CSc3nnc(-c4ccccc4OC)n3N)ccc21,66% (active)
15,COc1cccc(-c2nc(NC(C)(C)C)c3ccccc3n2)c1O,20.9% (inactive)
16,CCCc1[nH]n(-c2nc3ccccc3s2)c(=O)c1C=NCCN1CCOCC1,24.1% (inactive)
17,Cc1cccc(-c2nnc(NC(=O)c3ccc(Cl)cc3)o2)c1,87.9% (active)
18,Nc1ccc(-c2nc3ccccc3[nH]2)cc1,-4.1% (inactive)
19,CCOC(=O)c1sc2nc(N3CCCC3)c3c(c2c1N)CC(C)(C)OC3,-3% (inactive)
20,O=C(c1cc(-c2ccccn2)nc2c(Cl)cccc12)N1CCN(C(=O)C2CCCO2)CC1 (stereo not given),0.1% (inactive)
21,CCOC(=O)CSC1=C(C#N)C(c2ccco2)C(C(=O)Nc2cccc(C(F)(F)F)c2)=C(C)N1 (stereo not given),28.1% (inactive)
22,COc1ccc(Cl)c(Cn2c(NCCCN(C)C)nc3c2c(=O)n(C)c(=O)n3C)c1,-1.8% (inactive)

row,Compound,cytotoxicity
1,Cc1cc(N2CCN(C(=O)c3ccco3)CC2)n2nc(C)c(-c3ccccc3)c2n1,13.2% (inactive)
2,Cc1ccc2cc(CN(CCCO)S(=O)(=O)c3cccc4nsnc34)c(=O)[nH]c2c1C,-8.7% (inactive)
3,COCCSc1ccccc1C(=O)Nc1nnc(C)s1,-9% (inactive)
4,CCN(Cc1ccccc1)Cc1c(F)cccc1F,-14.3% (inactive)
5,Cc1ccc(CCNC(=O)c2nnn(-c3cc(C)cc(C)c3)c2N)cc1,8.1% (inactive)
6,CC(=O)c1c(N2CCCCC2)nc(=O)n(-c2ccccc2)c1C,-16.3% (inactive)
7,OCCN(CC(O)Cn1ccc2ccccc21)CC(O)Cn1ccc2ccccc21 (stereo not given),29.1% (inactive)
8,CC[C@@H](C)[C@H](NC(=O)C1CCN(C(=O)[C@@H](NS(=O)(=O)c2ccc(C)cc2)C(C)C)CC1)C(=O)O,-19.2% (inactive)
9,CCOc1ccc(Nc2cc(C)nc(N3CCOCC3)n2)cc1,-19.5% (inactive)
10,CCn1c(=O)c(C(=O)NCCCO)c(O)c2ccccc21,70.7% (active)
11,Cc1nc(-c2c(-c3ccc(O)cc3O)noc2C(F)(F)F)cs1,1.3% (inactive)
12,C=CS(=O)(=O)c1ccc(Oc2ccc(S(=O)(=O)C=C)cc2)cc1,94.8% (active)
13,CCCCC(=O)Nc1nc(C)c(C(C)=O)s1,-0.2% (inactive)
14,COc1ccc(CCNC(=O)C2CCN(S(=O)(=O)c3cc(OC)ccc3OC)CC2)cc1,2.3% (inactive)
15,Oc1ccc(-c2nc(-c3ccc(O)c(O)c3)cs2)cc1,79.5% (active)
16,O=C(Nc1nc(-c2ccco2)cs1)c1ccccc1,20.8% (inactive)
17,COc1ccc(N(C(=O)c2ccc(S(=O)(=O)N3CCOCC3)cc2)C2C=CS(=O)(=O)C2)cc1 (stereo not given),-10.3% (inactive)
18,O=C1CC(N2CCN(c3ccc(F)cc3)CC2)C(=O)N1Cc1cccs1 (stereo not given),-7.6% (inactive)
19,Cc1ccc(C(=O)CSc2nnc(CNc3nc(-c4ccccc4)cs3)n2C)cc1,4.1% (inactive)
20,O=C(O)c1cccc(S(=O)(=O)Nc2ccc3oc(=O)sc3c2)c1,6.5% (inactive)
21,c1csc(CSc2nc3ccccc3s2)c1,-17.1% (inactive)
22,COc1ccc2[nH]c(=O)c(C(c3nnnn3C(C)(C)C)N(Cc3ccco3)CC3CCCO3)cc2c1 (stereo not given),-29.6% (inactive)

row,Compound,cytotoxicity
1,COC(=O)C1=C(C)N=c2s/c(=C/c3ccoc3)c(=O)n2C1c1ccccc1 (stereo not given),8.9% (inactive)
2,Cc1cc2c(=O)n(Cc3ccco3)c(SCC(=O)NCc3ccco3)nc2s1,-12.9% (inactive)
3,CCOC(=O)Nc1ccc2c(c1)N(C(=O)CN1CCN(C)CC1)c1ccccc1S2,5.6% (inactive)
4,CCC(c1nnnn1Cc1ccccc1)N1CCN(C(=O)c2ccco2)CC1 (stereo not given),-1.7% (inactive)
5,CCOC(=O)c1c(C)oc2c1c(/C=N/c1ccccn1)c(O)c1ccccc12,4.3% (inactive)
6,COc1ccccc1N(CN1C(=O)c2ccccc2C1=O)C(=O)c1cccnc1,-10% (inactive)
7,O=C1NC(c2ccccc2)(C(F)(F)F)SC2=NCCCN12 (stereo not given),6.7% (inactive)
8,O=C(C(NS(=O)(=O)c1cccs1)c1ccccc1)N1CCN(c2ccccc2)CC1 (stereo not given),-9.8% (inactive)
9,Cn1c(=O)c2c(nc(NCCCN3CCOCC3)n2Cc2ccc(Cl)cc2Cl)n(C)c1=O,0.9% (inactive)
10,O=C(Nc1ccc(F)cc1Cl)c1ccc2c(=O)n3c(nc2c1)CCCCC3,-3.1% (inactive)
11,O=C(NC1CCCCC1)N1CCC(n2c(=O)[nH]c3ccccc32)CC1,-0.1% (inactive)
12,Cn1nnnc1SCCNCc1cccc2ccccc12,-3% (inactive)
13,Cc1cc(C)cc(-n2nnc(C(=O)NCc3ccc(Cl)cc3)c2N)c1,5.6% (inactive)
14,COc1cccc(N2CCN(CC(=O)c3c[nH]c4ccc(OC)cc34)CC2C)c1 (stereo not given),17.4% (inactive)
15,Cc1ccc(-n2nnnc2SCC(=O)Nc2c(C)n(C)n(-c3ccccc3)c2=O)cc1,-3.4% (inactive)
16,CCOC(=O)Cn1nc(-c2ccc(Cl)cc2)cc1N,0.5% (inactive)
17,COCCn1c(SCC(=O)Nc2nc(C)c(Cl)cc2Cl)nc2ccccc21,-6.8% (inactive)
18,COc1ccc(S(=O)(=O)C(C#N)c2nc3ccccc3nc2N2CCCCC2)cc1 (stereo not given),3.2% (inactive)
19,Cc1nn(Cc2ccc(Cl)cc2Cl)c(C)c1NC(=O)c1nc2n(n1)C(C(F)F)CC(C)N2 (stereo not given),9.5% (inactive)
20,N#CC1=C(N)C(C#N)(C#N)[C@H](c2ccoc2)[C@H]2CN(Cc3ccccc3)CC=C12,81.4% (active)
21,Nc1c(C(=O)NC2CCCC2)sc2nc(-c3cccs3)ccc12,12.2% (inactive)
